# From PubChem
# ClpP mod – qHTS Assay for Activators of ClpP | purified B. subtilis ClpP, FRET peptide cleavage, 20 min | hit rate 1.9% among 340,000 | ATP-dependent Clp protease proteolytic subunit (Bacillus subtilis (strain 168)), P80244 | Potency, µM (top dose mostly 57.5 µM), inactives show at the highest dose activity change, negative = active; active means well fitted falling curve with a large enough effect; inconclusive means small, poorly fitted or top-dose-only effect; inactive means no such curve, though single readings can be large or run the other way; further: potency means the concentration at half of the fitted maximal effect; the source files actives as falling curves though it sought activators and does not explain the sign; nearly all actives have a fitted effect of over 65% in size
#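 Buffer: 100 mM Tris/HCl pH8, 100 mM KCl, 0.05% low protease BSA, 2.5% glycerol, 0.01% Tween-20. ClpP 10 microg/mL final; 20 min RT; delta FRET normalized to ADEP and DMSO controls.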
# D3 ag – D3 dopamine receptor (human) agonism | D3R DiscoveRx beta-arrestin cells, luminescence, 90 min | max activation, % | AID 652048 | hit rate 0.58% among 410,000 | P35462; in the data active means max activation above about 30%; further: 0% is about no effect
# Target sequence (P35462 whole entry, looked up): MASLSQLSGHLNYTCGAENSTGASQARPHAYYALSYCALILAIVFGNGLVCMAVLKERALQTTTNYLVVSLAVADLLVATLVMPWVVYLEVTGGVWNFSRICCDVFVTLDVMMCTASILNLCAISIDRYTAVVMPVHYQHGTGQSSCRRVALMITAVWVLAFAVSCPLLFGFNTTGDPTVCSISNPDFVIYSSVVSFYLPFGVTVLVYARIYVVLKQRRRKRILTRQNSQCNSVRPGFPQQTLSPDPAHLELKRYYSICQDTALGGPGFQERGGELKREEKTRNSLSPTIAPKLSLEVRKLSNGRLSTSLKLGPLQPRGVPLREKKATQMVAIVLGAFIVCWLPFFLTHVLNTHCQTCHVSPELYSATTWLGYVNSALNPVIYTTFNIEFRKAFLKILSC
#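 Agonist-mode cell screen: cells plated at 1500/well and incubated overnight at 37 °C, then exposed to library compounds for 90 min at 37 °C. Detection reagent was added for 30–60 min at room temperature, and luminescence was read.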
# IL1B secr inh – blocks inflammasome-driven IL-1 beta release | THP-1 LPS/ATP IL-1B secretion, AlphaLISA, 16 h; stronger effect = lower value | activity change, % at 57.5 µM | AID 743279 | hit rate 4.7% among 360,000; in the data active means activity change below about -50%; inconclusive means mostly about -30% to -49%; further: on the % scale 0 is the no-effect control and ±100 the full control effect
#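 THP-1 cells pretreated 1 hr with compounds (up to 57.5 uM final), then stimulated with LPS (250 ng/mL final) plus ATP (1.25 mM final); secreted IL-1B measured by AlphaLISA after 16 hr, decreased signal indicating inhibition.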
# TDP1 cell noCPT – qHTS for Inhibitors of human tyrosyl-DNA phosphodiesterase 1 (TDP1): qHTS in cells in absence of CPT | Potency, µM (series often up to 46.2 µM), without a hit: top-dose activity change, negative = growth inhibition, usual class: inhibitors | hit rate 15% among 420,000 | AID 686978, 2013 | DT40 Tdp1-/- hTDP1 cells, no CPT, ATP luminescence, 48 h; further: potency means the concentration at half of the fitted maximal effect; on the % scale 0 is the no-effect control and ±100 the full control effect; nearly all actives have a fitted effect of over 55% in size
#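 Growth of hTDP1-complemented DT40 Tdp1-knockout cells is measured by ATP luminescence after at least 48 hr compound exposure at 37 °C, with DMSO substituting for the 20 nM CPT used in the parallel screen.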
# D3 antag – blocks the human D3 dopamine receptor | AID 652054 | D3R cells, DiscoveRx beta-arrestin luminescence, antagonist mode; stronger effect = lower value | P35462 | hit rate 2.5% among 360,000 | max response, negative = inhibition, %; in the data active means max response below about -50%; inconclusive means no clear call, values can overlap the other calls; further: on the % scale 0 is the no-effect control and ±100 the full control effect
#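 Cells expressing the human receptor were seeded at 1500 cells/well, incubated overnight at 37 degrees C in 5% CO2, then exposed to library compounds with dopamine controls for 90 minutes at 37 degrees C before luminescent detection.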
# TDP1 cell CPT – growth inhibition of DT40 Tdp1-/-;hTDP1 cells with camptothecin (screen for TDP1 inhibitors); chicken DT40 Tdp1-/-;hTDP1 cells + 20 nM CPT, ATP luminescence, 48 h; hit rate 12% among 420,000; Potency, µM (highest dose often 46.2 µM), without a hit: at the top dose activity change, negative = growth inhibition, most hits filed as inhibitors; AID 686979; further: potency means the concentration at half of the fitted maximal effect; on the % scale 0 is the no-effect control and ±100 the full control effect; nearly all actives have a fitted effect of over 55% in size
#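 Cell growth measured by CellTiter-Glo luminescence after a minimum 48 h, 37 C compound exposure with 20 nM CPT in Tdp1-knockout DT40 cells stably expressing hTDP1, seeded 400/well; qHTS titration format.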
# * hit, by the source's call; u = inconclusive; x = no result shown; [ ] = another dose, or the depositor's remark. Only some compounds are listed: those with a hit (about 21% of all), similar ones and a draw of the others. Unless noted, the call rests on the fitted dose curve; in most records, active means well fitted inhibition curve with a large enough effect; inconclusive means small, poorly fitted or top-dose-only effect; inactive means flat fitted curve, though single readings scatter.
SMILES,ClpP mod,D3 ag,IL1B secr inh,TDP1 cell noCPT,D3 antag,TDP1 cell CPT
CCN(CC)CCCn1c2c(c(SCC(=O)Nc3cc(C)cc(C)c3)nc1=O)CCC2,-3%,-7,-57*,u,-10,-22%
Cc1cc(N2CCC(C)CC2)nc(-n2nc(C)cc2C)n1,-5%,-15,1,2.6µM*,u,2.6µM*
CSc1nsc(SCC(=O)N2CCCCC2)n1,x,5,u,-16%,3,21%
Cc1cccc(C)c1OCC(=O)Nc1ccc2c(c1)OCCO2,0%,0,-4,u,22,18µM*
Nc1ncnc2c1nc(Br)n2C1OC(CO)C(O)C1O (configuration not stated),x,x,x,2.3µM*,x,u
O=C(NCc1cccc(C(F)(F)F)c1)C1CC(c2ccc(C(F)(F)F)cc2)=NO1 (configuration not stated),5%,26,-2,u,6,-13%
O=C(COc1ccccc1Cl)NCc1ccco1,1%,-18,-4,-26%,-6,-5%
Cc1cccc(OCC(=O)Nc2ccc(S(=O)(=O)N3CCCC3)cc2)c1,-2%,-5,-10,u,u,u
O=[N+]([O-])c1ccc(O)c(CSc2nnnn2-c2ccccc2)c1,-1%,-4,11,-5%,-1,-20%
COc1ccc(CNC(=O)c2ccc(S(=O)(=O)N3CC(C)CC(C)C3)cc2)cc1OC (configuration not stated),1%,-16,0,u,-24,u
Cn1cccc1Cc1nnc(SCC(=O)N2CCCCCC2)n1-c1ccc(F)cc1,6%,4,21,u,2,u
CCOC(=O)Cn1c(=O)cc(C)c2ccccc21,-12%,-2,-10,12µM*,-1,8.2µM*
O=c1oc2ccccc2n1CCn1c2ccccc2c2nc3ccccc3nc21,1%,3,-21,5.8µM*,13,16µM*
CC(=O)c1ccc(-c2cnc3c(NC=O)cc(-c4cnn(C)c4)cn23)cc1,-29%,-3,u,23µM*,4,18µM*
CCOC(=O)c1noc2ncnc(Nc3cccc(C(F)(F)F)c3)c12,1%,-1,x,-24%,x,-24%
COC(=O)c1[nH]c2ccc(F)cc2c1NC(=O)CCN1CCN(Cc2ccc3c(c2)OCO3)CC1,u,-3,-1,21µM*,-2,16µM*
CCN(c1ccccc1)S(=O)(=O)c1ccc(OC)c(NC(=O)C2CC(=O)N(Cc3ccccc3)C2)c1 (configuration not stated),0%,7,-54*,u,-1,u
COc1ccc(CNn2c(-c3cccs3)nc3ccccc3c2=O)cc1OC,x,6,-79*,10µM*,35,7.3µM*
CCn1c(SCC(=O)N(C)C2CCS(=O)(=O)C2)nnc1-c1ccccc1 (configuration not stated),x,6,3,-7%,1,22%
O=C(Nc1ccon1)c1sc2cc(Cl)ccc2c1Cl,-1%,10,0,1%,2,0%
O=C(Nc1ccc(N2CCN(C(=O)c3cccs3)CC2)cc1)c1ccccc1Cl,x,17,-57*,12µM*,4,15µM*
COc1ccccc1N1C(=O)c2ccccc2NC1c1ccncc1 (configuration not stated),u,7,28,2%,33,-9%
O=C(Cc1c(F)cccc1Cl)N(Cc1ccccc1)c1ccccn1,-2%,4,-14,u,6,u
CSCC[C@H](NC(=O)Nc1ccc(OC(F)(F)F)cc1)C(=O)O,x,1,11,-12%,6,9%
CCOC(=O)c1sc(/S(C)=N\S(=O)(=O)c2cccc(Cl)c2)c2c1CCC=C2 (configuration not stated),-3%,-14,0,16µM*,-18,u
Cc1ccc(NC(=O)CN(C)C(=O)COc2ccc(Br)cc2)cc1,0%,-3,-15,-16%,u,-18%
COC(=O)Cc1[nH]n(-c2ccccc2)c(=O)c1C=Nc1ccc(C)cc1,x,-2,36,-10%,-9,-2%
Fc1ccc(-c2cc(-c3cccs3)cc(-c3ccccc3)n2)cc1,28µM*,-5,7,u,-13,u
